Data taken from PubChem BioAssay AID2391 (Southern Research Specialized Biocontainment Screening …, 2010).
The campaign covered roughly 310,000 compounds. About 410 (0.13%) were called active. Another 2% or so got no clear call; they are omitted. How the calls were made is not given here. The list is a sample of the results. Entries with a potency or affinity are not part of this list.

Assay: RSV antiviral activity via CPE protection, HEp-2 cells, primary 10 µM value included (AID 2391)
Conditions: RSV-induced CPE inhibition, at 10 µM, active compounds read high

CPE inhibition, inactive:
Cc1ccc2c(C)c(C(=O)N3CCN(c4cnccn4)CC3)oc2c1C 16.7%
Cc1ccc2c(C)c(C(=O)N3CCN(Cc4ccccn4)CC3)oc2c1C 1.72%
CC(C)N(CCO)Cc1nc(C(c2ccccc2)c2ccccc2)no1 -0.29%
Cc1c(C(=O)NCC2CCCO2)oc2ccc(Br)cc12 (stereo unspecified) 3.18%
O=C(NCc1ccccc1)c1ccc(NC(=O)C2CCCO2)cc1 (stereo unspecified) 0.29%
O=C1CN(C(=O)CSc2nc3ccccc3c(=O)n2Cc2ccc(F)cc2)c2ccccc2N1 16.3%
Cc1ccc(-n2c(SCC(=O)N3CC(=O)Nc4ccccc43)nc3ccccc3c2=O)cc1 3.64%
O=C(COC(=O)CNC(=O)c1ccc(Cl)cc1)NC1CCCCCC1 -0.18%
CCOCCCNC(=O)C1CCCN1C(=O)NC1CCCCC1 (stereo unspecified) 1.83%
CCOC(=O)N/N=C(\C)c1cccs1 -0.75%
Nc1ccc(-c2nc3ccccc3[nH]2)cc1 -0.76%
Nc1ccc(-c2nc3ccccc3o2)cc1 2.51%
Cc1ccc(S(=O)(=O)Nc2ccc3nc(-c4cccn4C)[nH]c3c2)cc1 2.21%
O=C(NC(=S)Nc1ccc(S(=O)(=O)Nc2nccs2)cc1)C1CC1 -0.1%
O=C(Nc1ccc(S(=O)(=O)Nc2nccs2)cc1)C1CCCCC1 1.14%
O=C(c1cccc(N2C(=O)C3C4C=CC(C4)C3C2=O)c1)N1CCN(c2ccccc2)CC1 (stereo unspecified) 3.62%
O=C(c1cccc(N2C(=O)C3C4C=CC(C4)C3C2=O)c1)N1CCN(c2ccccc2F)CC1 (stereo unspecified) 1.69%
Cc1ccc(S(=O)(=O)NCCC(=O)NCC(c2ccc(F)cc2)N2CCOCC2)cc1 (stereo unspecified) -0.75%
COc1ccc(CNC(=S)Nc2cccc(OC)c2)cc1 0.93%
CCOc1cc(S(=O)(=O)N(CC)CC)ccc1Br 0.38%
COc1ccccc1CNC(=O)CN(C)S(=O)(=O)c1ccc(Br)s1 3.3%
